The record followed here is PubChem BioAssay (NCI).

Assay in all cases: NCI-60 one-dose screen, 48 h (100 = growth as untreated, 0 = no growth, -100 = all killed)
What all share (conditions): 10 µM unless noted

The subject of test [1] is SR leukemia.
Test [2] deals with RPMI-8226 leukemia.
Test [3] deals with OVCAR-8 ovarian.
Test [4] deals with OVCAR-5 ovarian.
For test [5], the system named is OVCAR-4 ovarian.
For test [6], the system named is SK-OV-3 ovarian.
For test [7], the system named is IGROV1 ovarian.
The test system of test [8] is OVCAR-3 ovarian.
Test [9] concerns HS 578T breast.
For test [10], the system named is NCI/ADR-RES ovarian.

About 83,000 compounds went through this panel and 20% of them were active in at least one assay; those are over-represented in the sample as a whole.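 Assay: single dose, 48 h. Readout: percent growth (0 = no net growth; negative = cell death). Active: <10.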 Unmarked numbers belong to inactive results. The source made the active and inactive calls.

`O=C(Nc1ccc(-c2nc(N3CCOCC3)c3cccn3n2)cc1)Nc1cccnc1`: the growth is 11% in test [1]; -12% (active) in test [2]; 1.49% (active) in test [3]; 10.1% in [4]; -10.7% (active) in [5]; -24.2% (active) in test [6]. The growth in test [7] is -19.2% (active); in test [8] it was 4.15% (active); in [9] it was -32.3% (active); in [10] it was 0.693% (active).
As for `CCNc1nc(-c2ccc(Cl)c(OC)c2)c(-c2ccnc(NCCCNS(=O)(=O)c3ccc(Cl)cc3)n2)s1`, the growth in test [1] was 43.4%; in [2], 45.9%; in test [3], 51%; in [4], 87.6%; in [5], 83%; in [6] it was 42.1%. For the same molecule, the growth was 56.1% in test [7], 81.2% in test [8], 64.3% in test [9] and 77.6% in test [10].
For the molecule `O=S(=O)(NCCNc1cc(-c2c(-c3cccc(O)c3)nc3sccn23)ccn1)c1ccc(C(F)(F)F)cc1`, the growth in test [1] is 19.6%; in [2] it was 30.3%; in test [3], 28.4%; in test [4], 93.5%; in test [5] it was 22.1%; in test [6] it was 45.4%. Also, the growth in test [7] is 36.4%; in [8], 37.1%; in [9], 42.8%; in test [10], 58%.
For `CCn1cc(C(=O)N/N=C/c2cccs2)c(=O)c2cc(F)c(N3CCNC(C)C3)c(F)c21` (stereo not given), the growth in [1] was -4.21% (active); in test [2], -36.6% (active); in [3] it was 43.8%; in test [4], 67.2%; in test [5], 76.2%; in test [6] it was 90.3%. Further, the growth is 67% in [7], 68.7% in [8], 86% in test [9] and 67.9% in [10].
`CC1(C)CCC(S(=O)(=O)c2ccc3c(c2)/C(=N\O)c2cc(S(=O)(=O)N4CCC(O)(c5cccc(C(F)(F)F)c5)CC4)ccc2-3)CC1`: the growth in test [1] was -54% (active); in test [2], -52.5% (active); in test [3] it was -73% (active); in test [4], -80.3% (active); in [5] it was -92.6% (active); in test [6] it was -99.6% (active). In addition, the growth in [7] was -32.1% (active); in test [8], -98.3% (active); in [9], -56.4% (active); in test [10], 61%.
On to `Cc1ccc(Sc2nnc(/N=C3\C(=O)Nc4ccccc43)s2)cc1`, for which the growth in [1] is 91.4%; in test [2], 94.8%; in test [3], 101%; in [4] it was 102%; in test [5], 113%; in [6] it was 110%. Besides, the growth in test [7] is 88.6%; in test [8], 106%; in test [9] it was 97.5%; in [10] it was 101%.
Regarding `CCOC(=O)c1ccc2[nH]c(O)c(C(=Nc3ccc(N(C)C(=O)CN4CCN(C)CC4)cc3)c3ccccc3)c2c1`, the growth in [1] is -20.7% (active); in [2], -28.2% (active); in test [3] it was -11.9% (active); in [4], -14% (active); in [5] it was -71.1% (active); in test [6] it was -20.3% (active). For the same molecule, the growth in test [7] is -33.6% (active); in test [8], -76.5% (active); in test [9] it was -5.29% (active); in [10], 53.1%.
In the case of `Cc1cc(=O)[nH]c2c(C#N)cnn12`, the growth in test [1] is 112%; in test [2], 101%; in test [3] it was 98.7%; in [4], 97.7%; in test [5], 111%; in test [6] it was 106%. Besides, the growth in test [7] was 97.2%; in test [8], 101%; in [9] it was 92.6%; in [10], 102%.
With `COc1cc(-c2nc3cc(Cl)c(Cl)cc3[nH]2)ccc1OCC(=O)N=Nc1c(O)[nH]c2ccc([N+](=O)[O-])cc12`, the growth in test [1] is 23.9%; in test [2] it was 101%; in test [3], 69.3%; in test [4] it was 105%; in test [5], 71.7%; in [6] it was 77%. Moreover, the growth in test [7] is 87.1%; in test [8] it was 36.1%; in test [9], 68.2%; in test [10], 109%.
With `Cc1ccc(-c2csc(NC(=O)CN3CCN(c4cc5c(cc4F)c(=O)c(C(=O)O)cn5C4CC4)CC3)n2)cc1`, the growth in test [1] is -0.152% (active); in test [2] it was 6.21% (active); in test [3], 10.6%; in [4], 21.1%; in test [5], 20.8%; in [6] it was -7.14% (active). Moreover, the growth in test [7] is 25.4%; in test [8] it was 14.8%; in test [9] it was 47.8%; in test [10], 4.91% (active).
On to `COc1ccc(/C=C2\COc3ccc(O)cc3C2=O)c(OC)c1OC`, for which the growth was 16.5% in [1]; 8.76% (active) in [2]; 67% in test [3]; 95.8% in [4]; 79.3% in test [5]; 112% in test [6]. Further, the growth in test [7] is 91.3%; in [8], 57.2%; in test [9], 78%; in [10] it was 55.1%.
In the case of `O=C1C(Cl)=C(Oc2ccccc2)C(=O)c2ccccc21`, the growth in [1] was 48.8%; in test [2], 35.2%; in [3], 85%; in test [4] it was 118%; in [5] it was 106%; in test [6] it was 103%. For the same molecule, the growth in test [7] is 80.7%; in test [8], 16%; in [9] it was 31.6%; in test [10], 88.6%.
As to `CN(C)c1ccc(/C=C/C(=O)c2ccc(-n3cc(CN4CCN(c5cc6c(cc5F)c(=O)c(C(=O)O)cn6C5CC5)CC4)nn3)cc2)cc1`, the growth in test [1] was 7.11% (active); in [2], -24.6% (active); in [3] it was 23.3%; in test [4] it was 84.2%; in [5], 93.1%; in [6], 71.6%. Moreover, the growth in test [7] is 39.6%; in test [8] it was 46.6%; in test [9], 57.4%; in test [10] it was 92.1%.
`CC(C)CCNC(=O)Cn1cccc(NC(=O)OCc2ccccc2)c1=O`: the growth in [1] was 107%; in test [2] it was 92.6%; in test [3] it was 104%; in test [4], 127%; in [5] it was 98.7%; in test [6], 101%. The growth in [7] is 112%; in test [8], 107%; in test [9] it was 103%; in test [10] it was 93.9%.
For the molecule `COCCn1c(-c2csc(-c3cn(C)c4ccc(OC)cc34)n2)cc2cccnc21`, the growth in [1] was 18.4%; in test [2] it was 65.4%; in [3] it was 59.7%; in test [4] it was 79.9%; in test [5], 55.9%; in test [6], 65.2%. Besides, the growth in [7] was 94.5%; in test [8] it was 65.5%; in test [9], 58.5%; in test [10], 46.4%.
As for `CNc1nc(S(=O)c2ccc(C#N)cc2)nc2ccccc12` (stereo not given), the growth in [1] was 29.4%; in test [2] it was 61%; in test [3], 87.8%; in test [4], 81.2%; in test [5] it was 68.6%; in test [6], 98.6%. The growth in [7] was 86.3%; in test [8] it was 53.4%; in test [9] it was 79.9%; in test [10], 97.8%.
Regarding `Cc1ccc(-c2nc(N3CCNCC3)c3oc(-c4ccccc4)nc3n2)cc1`, the growth in test [1] was -44% (active); in test [2] it was -54.7% (active); in [3] it was -66.4% (active); in [4], 14.7%; in test [5] it was -51.6% (active); in test [6], 87.4%. For the same molecule, the growth was -68% (active) in test [7], -89.5% (active) in [8], -7.69% (active) in test [9] and -23.1% (active) in test [10].
As to `CCN(CC)c1ccc(/C=C/C(=O)c2ccc(Nc3nc(Nc4ccccc4)nc(Nc4ccccc4)n3)cc2)cc1`, the growth was 39% in test [1]; -23.6% (active) in test [2]; 43.8% in test [3]; 71.3% in test [4]; 58.5% in test [5]; 77.4% in test [6]. In addition, the growth in test [7] is 47.8%; in test [8] it was 46.5%; in [9], 26.2%; in test [10], 39.1%.
As for `Cc1cccc(Cl)c1NC(=O)c1ccc2nc(NC(=O)NCCN(C)C)sc2c1`, the growth in test [1] is 66%; in [2] it was 94%; in test [3] it was 85.7%; in [4], 85.4%; in [5] it was 95.3%; in [6], 64.2%. Also, the growth in test [7] is 109%; in [8] it was 114%; in test [9], 81.8%; in [10] it was 118%.
On to `Cc1nc2sc(C(=O)Nc3ccccc3)c(N)c2cc1C(=O)c1ccccc1`, for which the growth is 8.32% (active) in test [1]; 38% in test [2]; 56% in test [3]; 59% in [4]; 63% in test [5]; 4.72% (active) in test [6]. In addition, the growth in test [7] is 56.8%; in test [8], 29.2%; in test [9], 13%; in test [10], 37.8%.
Take `CC[C@]12C=CCN3CC[C@@]4(c5cc(NC(=O)CCC(=O)OCc6cn(Cc7ccc(F)cc7)nn6)c(OC)cc5N(C)[C@H]4[C@@](O)(C(=O)OC)[C@@H]1OC(C)=O)[C@@H]32`: the growth in test [1] was 94.2%; in test [2] it was 104%; in test [3], 103%; in test [4], 100%; in [5], 98.2%; in test [6], 90.7%. Moreover, the growth was 108% in [7], 104% in test [8], 108% in [9] and 109% in test [10].
In the case of `CC(C)(C)n1cc(-c2ccnc(NCCCNS(=O)(=O)c3ccc(F)cc3)c2)c(-c2cccc(F)c2)n1`, the growth in test [1] is 14.3%; in test [2], 28.1%; in test [3], 54.8%; in [4], 69%; in test [5], 79.2%; in [6] it was 75.3%. Also, the growth in [7] is 68.6%; in [8], 74.8%; in [9], 78.9%; in [10], 52%.
For the molecule `COc1cccc(NC(=O)Cn2cc(CN3CCN(c4ccnc5cc(Cl)ccc45)CC3)nn2)c1`, the growth is 97.2% in test [1]; 48% in test [2]; 83.2% in [3]; 93.5% in [4]; 85.9% in test [5]; 74% in [6]. For the same molecule, the growth in [7] was 84.9%; in test [8], 101%; in [9], 80.8%; in test [10], 94.7%.
With `COc1ccc(C(=S)N2CCN(c3ccccc3Cl)CC2)cc1OC`, the growth in test [1] was 39.9%; in test [2] it was 117%; in test [3] it was 105%; in test [4], 95.2%; in test [5], 99.9%; in test [6], 120%. In addition, the growth in test [7] is 105%; in test [8] it was 104%; in test [9], 99.4%; in test [10] it was 108%.
For `O=C(CN1C(=O)CCC1=O)Nc1ncc(Cc2ccc(F)cc2)s1`, the growth in test [1] was 99.9%; in test [2], 105%; in test [3], 107%; in test [4], 97.3%; in test [5] it was 101%; in test [6], 110%. The growth in test [7] is 101%; in test [8], 103%; in [9], 101%; in [10], 100%.
Consider `CCCCOC(=O)OCc1cc(=O)c(O)co1`, for which the growth in test [1] was 104%; in test [2] it was 106%; in [3], 102%; in test [4] it was 102%; in test [5], 104%; in [6], 105%. Besides, the growth in [7] was 110%; in test [8], 114%; in test [9] it was 101%; in test [10], 108%.
